For 55 compounds, inhibition results are on record in PubChem BioAssay AID624504 (Sanford-Burnham Center for Chemical Genomics, 2012).

SMILES strings stand for the structures. Among all 5,000 compounds or so, about 3,900 (78%) were called active. The set was probably picked from earlier hits. These entries were drawn from the full list. Values without a mark were called inactive. Cut-off read from the data, not from the text of the source: active = inhibition above about 22%; inactive = the rest.

A short description of this assay: fluorescence retest of MPTP screen hits in isolated mitochondria, single concentration (AID 624504).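 Note: 0% = DMSO vehicle and 100% = positive control.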 The settings on record: membrane potential, Rhodamine 123 fluorescence, at 10 µM, hits give high values.
For orientation: inhibition means the change of the read-out against control, counted positive when it falls. As to `Cc1ccc(NC(=O)CN(C)CC(=O)Nc2cccc(F)c2)cc1[N+](=O)[O-]`, the inhibition was 100% (active). Take `COc1cc(CC(=O)Nc2nc(-c3ccc(F)c(F)c3)cs2)cc(OC)c1OC`: the inhibition is 93.2% (active). On to `COc1ccc(CCNc2cc(N3CCN(C(=O)c4ccccc4OC)CC3)ccc2[N+](=O)[O-])cc1OC`, for which the inhibition is 47.7% (active). The figure for `CC(=O)c1ccc(NC(=O)Nc2ccc([N+](=O)[O-])cc2C)cc1` is 90.3% (active). Turning to `Cc1cc(C=O)c(C)n1-c1ccc(NC2CCCCC2)c([N+](=O)[O-])c1`, the inhibition was 41.9% (active).

With `Cc1ccc(NC(=S)NC(NC(=O)Cc2cccc3ccccc23)C(Cl)(Cl)Cl)cc1` (stereo not given), the inhibition is 70.9% (active). The figure for `Cc1ccc(-c2nc(COC(=O)c3c(C)noc3C)cs2)cc1` is 23.4% (active); for `COc1ccc(-n2c(C)cc(C(=O)CSc3nnc(-c4cccs4)o3)c2C)cc1` it is 83% (active); for `CCCC[C@@H]1CN=C(N)N1CCc1cc(C(F)(F)F)cc(C(F)(F)F)c1` it is -7.58%.

For `N/C(=N\OC(=O)Nc1ccc(Cl)c(Cl)c1)c1ncc(C(F)(F)F)cc1Cl`, the inhibition is 118% (active). On to `COC(=O)c1sccc1NC(=O)CSc1ccccc1NS(=O)(=O)c1cc(Cl)ccc1Cl`, for which the inhibition was 90.9% (active). On to `Cc1nn(Cc2ccccc2)c2c1C(c1ccccc1)C(C#N)=C(N)O2` (stereo not given), for which the inhibition was -0.3%. As for `Cc1ccc(-c2noc(CCC(=O)Nc3ccccc3N3CCN(C)CC3)n2)cc1`, the figure is -2.79%. `O=C(Nc1ccc(Cl)cc1)Nc1ccc(Oc2cccnc2)nc1`: the inhibition was 94.2% (active). Regarding `Nc1nnc(SCC(=O)Nc2ccc3nc(SCC(=O)Nc4ccccc4)sc3c2)s1`, the inhibition was 77.9% (active). With `Cc1cc2ncn(CCCCOc3ccccc3)c2cc1C`, the inhibition is 36.7% (active). On to `COc1ccc(S(=O)(=O)Nc2ccc3oc(C)c(C(C)=O)c3c2)cc1`, for which the inhibition was 63.9% (active). As for `O=C(Nc1nc2c(F)cc(F)cc2s1)C1COc2ccccc2O1` (stereo not given), the figure is 76.6% (active). As for `C=CCSc1nsc(NC(=O)Nc2cccc(C(C)=O)c2)n1`, the inhibition is 84.6% (active). As to `CCCCCC(O)c1cccc(OCc2ccc3ccccc3n2)c1` (stereo not given), the inhibition is 76.1% (active). The figure for `COc1ccc(CC(=O)Nc2nc(-c3ccc(F)c(F)c3)cs2)cc1OC` is 94.5% (active); for `O=C(Nc1ccccc1)Nc1nnc(COc2ccccc2F)s1` it is 60.4% (active). As for `O=c1c2ccccc2nc2n1C(CSCc1cccc(C(F)(F)F)c1)CS2` (stereo not given), the figure is 80.9% (active). Take `NC[C@H](Cc1ccccc1)NCCc1cc(C(F)(F)F)cc(C(F)(F)F)c1`: the inhibition was -12%. For the compound `Cc1ccc(F)cc1NC(=O)Cc1nn(C)c(=O)c2ccccc12`, the inhibition was 29.6% (active).

Consider `COc1cc2c3c(c1)/C(=C1/SC(=S)NC1=O)C(=O)N3C(C)(C)C=C2C`, for which the inhibition was 49.1% (active). On to `Cc1cccc(-c2nc3ccc(C(=O)NCCN4CCN(C)CC4)cc3nc2-c2cccc(C)c2)c1`, for which the inhibition was -16.4%. The figure for `COc1cc(NC(=O)c2cncc(-c3ccc(C#N)cc3)c2)cc(C(=O)Nc2cccc(C(F)(F)F)c2)c1` is 58.3% (active); for `Cc1ccc(NC(=O)Nc2cc(-c3ccccc3)nn2C)cc1Cl` it is 69.1% (active).

For the compound `Cc1cc(C)cc(NC(=S)NCc2ccc(F)cc2)c1`, the inhibition is 57.4% (active). For `S=C(Nc1cccc(Br)c1)N1CCn2cccc2C1c1cccnc1` (stereo not given), the inhibition was 94.4% (active).

For the compound `O=C(C/C(=N\NC(=O)c1ccccc1Br)C(F)(F)F)c1cccs1`, the inhibition is 82.3% (active). Turning to `CCc1ccc(Nc2n[n+](-c3ccccc3)c(-c3cccc(Cl)c3Cl)s2)cc1`, the inhibition was 86.2% (active). Take `Cc1cc(C)cc(NS(=O)(=O)c2ccc(Oc3ncc(C(F)(F)F)cc3Cl)cc2)c1`: the inhibition is 93.4% (active). As for `COc1cccc(CNS(=O)(=O)c2ccc3c(c2)CC(C)N3C(=O)C2CCC2)c1` (stereo not given), the figure is 91.1% (active). For `Brc1ccc(CSc2ccc(-c3ccco3)nn2)cc1`, the inhibition is -1.72%. As for `Fc1cc(F)c2nc(Nc3nc4c(F)cccc4s3)sc2c1`, the figure is 69.9% (active). As to `CC(C)N1C(=S)SC(C)(C)C1n1oc(=O)n(-c2ccc(Cl)c(Cl)c2)c1=O` (stereo not given), the inhibition is 80.6% (active). Turning to `CCCc1ccc(-c2c(C)sc(NC(=O)c3ccnn3C)c2C#N)cc1`, the inhibition is 90.5% (active). For the compound `Cc1nc(N2CCOCC2)c2c(C)c(C(=O)Nc3ccc(C(F)(F)F)cc3)sc2n1`, the inhibition was 81.9% (active). As for `O=C(Cc1ccc(Cl)c(Cl)c1)Nc1ccc(SC(F)F)cc1`, the figure is 73.8% (active); as for `COc1ccc2sc(N(CCCN(C)C)C(=O)c3ccc(S(=O)(=O)N(C)C4CCCCC4)cc3)nc2c1`, -15.4%; as for `COc1cccc(CNc2nc(NCc3cccs3)nc3ccsc23)c1`, 102% (active). As for `O=C(Cc1cccc2ccccc12)NNC(=O)Nc1ccc(Cl)cc1`, the figure is 85.8% (active); as for `Cn1nccc1C(=O)NC1CCCc2c1cnn2-c1ccccc1F` (stereo not given), 96.6% (active). For the compound `Fc1ccc2[nH]c3c(N4CCSCC4)ncnc3c2c1`, the inhibition was 94% (active). `O=[N+]([O-])c1cc(Cl)cc(/C=N/NC(=S)Nc2cc(S(=O)(=O)N3CCOCC3)ccc2Cl)c1O`: the inhibition is 5.99%. In the case of `CCSc1nsc(NC(=O)Nc2cccc(C(C)=O)c2)n1`, the inhibition is 83.6% (active). For the compound `O=C(Cc1ccsc1)N1CCN(S(=O)(=O)c2cc(C(F)(F)F)cc(C(F)(F)F)c2)CC1`, the inhibition is 86.7% (active). In the case of `FC(F)(F)c1cccc(NC(=S)Nc2cccc(Cl)c2)c1`, the inhibition was 96.6% (active). Consider `Cc1ccc(C)c(NC(=S)NNC(=S)Nc2ccc(C(C)C)cc2)c1`, for which the inhibition is 85.3% (active).

Consider `c1ccc(-c2cc3c(NCC4COc5ccccc5O4)ncnc3s2)cc1` (stereo not given), for which the inhibition is 70.6% (active). On to `CCCCC(=O)NNC(=S)NC(=O)C(c1ccccc1)c1ccccc1`, for which the inhibition was -2.85%. The figure for `S=C(NCCc1ccccc1)NCc1ccccc1Cl` is 67.2% (active); for `CCCOc1ccc(C(=O)C(CCC(CNCC)C(=O)c2ccc(OCCC)cc2)CNCC)cc1` (stereo not given) it is -13.8%.
